From PubChem BioAssay
SW480 rerep: DNA re-replication induction in SW480 cells | SW480 DNA re-replication, Hoechst DNA content imaging, 48 h | Potency, µM (titrated, usually from 46.1 µM), for inactives: at the top dose re-replication activation, actives largely listed as activators | 1.8% of 340,000 active; also: potency is read from the fitted curve at half-maximal effect; % of control where 0% means no effect; nearly all actives have a fitted effect of over 55% in size
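Readout is total intensity of Hoechst-stained nuclei, excited at 405 nm and collected at 500-530 nm. Compound treatment lasted 48 hr at 37 C in 5% CO2 before staining.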
BCR signal inh: chronic active BCR signaling inhibition. ABC-DLBCL IkBa-CBG/CBR reporter, luminescence ratio, 4 h. Potency, µM (top dose mostly 46.1 µM), for inactives: top-dose activity change, negative = inhibition, usual class: inhibitors. 0.05% of 340,000 active. AID 493014; active = well fitted inhibition curve with a large enough effect in the signal ratio, with a control signal flat, not every such curve was filed as active; inconclusive = small, poorly fitted or top-dose-only effect, or effect the other way, or a change in a side signal; the % refers to the signal ratio;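 also: potency is read from the fitted curve at half-maximal effect; plate controls were basal doxycycline-induced cells for no effect and cells given 10 µM MG132 for full effect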
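TMD8 ABC-DLBCL cells carrying doxycycline-inducible green luciferase fused to IkappaBalpha plus unfused red luciferase were exposed to compounds (up to 46 uM) for 4 hrs at 37C. Activity came from the overlap-corrected green/red luminescence ratio.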
MCF10A rerep: induces DNA re-replication in MCF 10a normal breast cells. MCF 10A DNA re-replication, Hoechst nuclear intensity, 48 h. Potency, µM (doses to about 46.1 µM), inactives show top-dose activity, positive = re-replication, actives largely listed as activators. 2.9% of 350,000 active. AID 624296; also: potency is read from the fitted curve at half-maximal effect; % of control where 0% means no effect; nearly all actives have a fitted effect of over 50% in size
IL1B secr inh: inflammasome signaling inhibition, IL-1 beta readout | THP-1 LPS/ATP IL-1B secretion, AlphaLISA, 16 h; active compounds read low | activity change, % at 57.5 µM | 4.7% of 360,000 active; in the data active = activity change below about -50%; inconclusive = mostly about -30% to -49%; also: % is scaled to controls: 0 for no effect and ±100 for the full control effect
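Secreted IL-1B measured by AlphaLISA bead assay after 16 h compound exposure of THP-1 cells; compounds (final up to 57.5 uM) added 1 h before LPS (250 ng/mL) and ATP (1.25 mM) stimulation; lower signal means less secretion.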
TDP1 cell CPT: growth inhibition of DT40 Tdp1-/-;hTDP1 cells with camptothecin (screen for TDP1 inhibitors) | chicken DT40 Tdp1-/-;hTDP1 cells + 20 nM CPT, ATP luminescence, 48 h | Potency, µM (highest dose often 46.2 µM), inactives show at the top dose activity change, negative = growth inhibition, most hits filed as inhibitors | 12% of 420,000 active | AID 686979; also: potency is read from the fitted curve at half-maximal effect; % is scaled to controls: 0 for no effect and ±100 for the full control effect; nearly all actives have a fitted effect of over 55% in size
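Chicken DT40 Tdp1-/- cells complemented with human TDP1, 400 cells/well, exposed to compounds plus 20 nM camptothecin for at least 48 h at 37 C; viability read as ATP content by CellTiter-Glo luminescence.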
TDP1 cell noCPT: qHTS for Inhibitors of human tyrosyl-DNA phosphodiesterase 1 (TDP1): qHTS in cells in absence of CPT. DT40 Tdp1-/- hTDP1 cells, no CPT, ATP luminescence, 48 h. Potency, µM (top dose mostly 46.2 µM), without a hit: at the highest dose activity change, negative = growth inhibition, usual class: inhibitors. 15% of 420,000 active. AID 686978, 2013; also: potency is read from the fitted curve at half-maximal effect; % is scaled to controls: 0 for no effect and ±100 for the full control effect; nearly all actives have a fitted effect of over 55% in size
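Chicken DT40 Tdp1-/- cells complemented with human TDP1, screened without camptothecin (DMSO vehicle only), 400 cells/well. Compounds pin-transferred, cells incubated at 37 °C for at least 48 hr. Growth read as ATP-dependent luminescence (CellTiter-Glo, 30 min at RT).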
* marks the source's active call; other numbers are inactive results; ? = inconclusive; · = not tested or not shown; [ ] = remark or other dose. An excerpt weighted towards active compounds, which were near 19% of everything screened. Unless noted, calls follow the shape of the dose curve; as a rule, active = well fitted curve in the direction sought with a large enough effect; inconclusive = small, poorly fitted or top-dose-only effect, or another doubt; inactive = no such curve, though single readings can be large; an effect the other way counts as inactive or inconclusive.

SMILES	SW480 rerep	BCR signal inh	MCF10A rerep	IL1B secr inh	TDP1 cell CPT	TDP1 cell noCPT
COC(=O)c1cccc(S(=O)(=O)N2CCC(NC(=O)NC34CC5CC(CC(C5)C3)C4)CC2)c1	6%	7%	-4%	-13	23µM*	21µM*
COc1ccc(OC)c(-c2cc(Cl)c3c(c2)CC(CNC(=O)/C=C/c2ccccn2)O3)c1 (configuration not stated)	·	·	·	·	3%[9.04 µM]	-11%
O=C1CSC(=Nc2ccc(Cl)cc2)N1	0%	4%	3%	9	7%	2%
C[C@@H]1CN([C@H](C)CO)C(=O)c2cc(Br)cnc2O[C@H]1CN(C)C	·	·	·	6	-16%	-24%
O=C(Cc1ccc(Cl)cc1)Nc1nc2ccccc2[nH]1	9%	-11%	6%	-3	5.2µM*	2.1µM*
Cc1ccc2c(c1)C(C)CC(C)(C)N2C(=O)NC1CCCCC1 (configuration not stated)	-3%	-4%	0%	-4	-8%	?
Cc1nc(SCC(=O)Nc2ccccc2)c2oc3ccccc3c2n1	-7%	3%	12µM*	3	-5%	-30%
C=CCNCC(=O)Nc1sc2c(c1C(=O)Nc1ccc(OC)cc1OC)CCC2	6%	-4%	-3%	-24	?	?
Cc1nnc(SCC(=O)Nc2ncc3c(n2)CC(c2ccccc2)CC3=O)s1 (configuration not stated)	-1%	-3%	2%	-6	?	-14%
N#Cc1cccc(-c2csc(C(O)c3ccco3)n2)c1 (configuration not stated)	·	·	·	-13	-26%	-3%
Cc1ccc(NC(=O)CN2C(=O)c3ccccc3S2(=O)=O)cc1C	-4%	?	?	21	2%	9%
CC(C)n1[nH]c2ccccc2c1=O	·	·	·	1	-26%	5%
CCNCCCNCCCCNCCCNCC	·	·	·	·	3.8µM*	5.3µM*
Cc1cc(=O)c2c(N(C)C)cccc2[nH]1	·	·	·	-3	1%	?
CN(C)C(=O)c1ccc(NC(=O)c2cc(-c3ccco3)nc3ccccc23)cc1	1%	4%	14%	0	?	?
N#Cc1ccc(OCc2c(-c3ccccc3)nnn2CC(=O)O)cc1	·	·	·	1	7%	-1%
Cc1ccccc1OCC(=O)Nc1ccccc1OCc1cc(=O)n2ccccc2n1	·	·	·	·	-9%	-5%
CCc1ccc(NC(=O)CCS(=O)(=O)c2ccc3c(c2)oc(=O)n3C)cc1	·	·	·	·	-27%	-19%
O=P(c1ccccc1)(c1ccccc1)c1nc(-c2ccccc2)oc1NCc1ccccc1	-2%	2%	14%	-14	?	18µM*
CC(C)(C)c1ccc(C(=O)N2CC(=O)Nc3ccc(F)cc3C2c2ccc(F)cc2)cc1 (configuration not stated)	·	·	·	·	26µM*	18µM*
COc1ccc(S(=O)(=O)N2CCCCC2)cc1NC(=O)c1ccc(N2CCCC2=O)cc1	?	2%	-6%	-8	-19%	-1%
CC1CCN(CCCNC(=O)c2cc3c(Cl)nc4ccccc4c3s2)CC1	?	?	?	-70*	?	?
O=C(NCCCC1CCCC1)C1CCC(=O)N(Cc2cccc(F)c2)C1 (configuration not stated)	-3%	1%	-4%	16	?	-27%
Cc1nnc(SCc2nc3sc4c(c3c(=O)[nH]2)CCCC4)[nH]c1=O	1%	3%	0%	-4	-13%	-25%
Cc1cccc(N2CCN(C(=O)Cn3c(=O)c4cccn4c4ccc(F)cc43)CC2C)c1 (configuration not stated)	·	·	·	·	18µM*	18µM*
SMILES	SW480 rerep	BCR signal inh	MCF10A rerep	IL1B secr inh	TDP1 cell CPT	TDP1 cell noCPT
COc1cccc(CN(C(=O)c2oc3cc(C)ccc3c2C)C2CCS(=O)(=O)C2)c1 (configuration not stated)	·	·	·	·	?	18µM*
CC(C)N1CCc2c(sc(NC(=O)c3ccc(S(=O)(=O)N(C)CC4CCCO4)cc3)c2C(N)=O)C1 (configuration not stated)	9%	-3%	2%	-11	-25%	-18%
Cc1ccc(CSCC(=O)N(C)CC(=O)Nc2c(Cl)cccc2Cl)cc1	-3%	-7%	7%	-12	18µM*	?
c1ccc(COCCC2CO2)cc1 (configuration not stated)	·	3%	·	·	·	·
OCC[C@@H]1C[C@H](O)[C@@H](O)[C@@]2(OCCc3ccccc32)O1	0%	-3%	-46%	-21	-30%	-16%
COc1cccc2sc3cc(C#CC4(O)CCCCC4)ccc3c(=O)c12	-3%	?	?	?	7.3µM*	?
Cc1csc(CN(C)C(=O)CC2C(=O)NCCN2Cc2ccc(F)cc2Cl)n1 (configuration not stated)	-3%	1%	17%	15	-21%	10%
COc1ccc(N=C2C(=Nc3ccc(OC)cc3)N(c3ccc(N(C)C)cc3)C(=S)N2c2ccc(OC)cc2)cc1	0%	?	5%	72	0.65µM*	1µM*
